Laboratory results published in PubChem BioAssay AID1025 (Sanford-Burnham Center for Chemical Genomics, 2008).
Fewer than 10 of roughly 96,000 compounds were called active.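 How the source made its calls: active means activation factor of at least 2 at 5 µM in the primary screen; inactive means the rest.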 These entries were drawn from the full list.

What follows are molecules tested against Cytochrome P450 2C19 (Homo sapiens) (UniProt P33261) (assay: enhancers of cytochrome P450 2C19 turnover – biochemical, luminescence, primary screen (AID 1025;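 further: 0 = wells with 2.5 mM tranylcypromine and 1 = vehicle-only wells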)). Details: recombinant CYP2C19, luciferin-H EGE luminescence; at 5 µM; active compounds read high; 0 = fully inhibited enzyme, 1 = untreated enzyme.
Cytochrome P450 2C19 (Homo sapiens), sequence (P33261 whole entry, looked up): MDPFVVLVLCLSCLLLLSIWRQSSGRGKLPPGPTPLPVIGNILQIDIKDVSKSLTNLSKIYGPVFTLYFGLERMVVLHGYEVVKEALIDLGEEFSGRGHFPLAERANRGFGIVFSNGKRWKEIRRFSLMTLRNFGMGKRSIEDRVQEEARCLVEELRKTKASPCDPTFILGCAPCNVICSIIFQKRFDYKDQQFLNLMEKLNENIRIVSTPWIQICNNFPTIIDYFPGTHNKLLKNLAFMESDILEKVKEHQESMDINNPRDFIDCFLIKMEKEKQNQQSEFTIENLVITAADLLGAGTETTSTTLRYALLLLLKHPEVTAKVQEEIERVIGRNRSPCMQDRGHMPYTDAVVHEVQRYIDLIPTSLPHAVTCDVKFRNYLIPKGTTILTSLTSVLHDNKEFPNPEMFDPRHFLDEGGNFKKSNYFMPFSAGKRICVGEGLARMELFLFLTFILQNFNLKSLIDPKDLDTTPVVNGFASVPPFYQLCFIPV

Activation factor, inactive:
CCc1ccc(CNC(=O)C2CCCN(c3nc4ccccc4o3)C2)cc1 (stereo not drawn) 0.3, CCn1cc(C(=O)N/N=C(/C)c2ccc(F)cc2)c(=O)c2cc(F)c(N3CCCC3)cc21 0.6, O=C(Nc1cccc(-c2nc3ncccc3o2)c1)c1ccco1 0.9, COc1ccccc1NC(=O)[C@H](COCc1ccccc1)NC(=O)OC(C)(C)C 0.5, CN=C1SC(CC(=O)Nc2ccc(C(=O)O)cc2)C(=O)N1C (stereo not drawn) 1, O=C(c1ccco1)N1CCN(C(=O)C2CCCN(S(=O)(=O)c3cccc4nsnc34)C2)CC1 (stereo not drawn) 1, COc1ccc(NC(=O)Cn2c(-c3ccc(OC)cc3)cn(-c3ccc(C)cc3)c2=O)cc1 1, O=C(N/N=C/c1ccc(O)cc1)/C(=C/c1ccc([N+](=O)[O-])cc1)NC(=O)c1ccccc1 0.9, CSc1ccc(C#N)cc1NC(=O)c1cccc(Cl)c1 0.8, Cc1ccc(S(=O)(=O)N(CC(=O)NCCSC2CCCCC2)c2ccccc2F)cc1 1, CC(c1ccco1)N(C(=O)COc1ccccc1[N+](=O)[O-])c1ccccn1 (stereo not drawn) 0.6, C=CCn1c(SCC(=O)NCc2ccccc2)nnc1-c1cc(Br)ccc1O 0.1, O=C(Nc1nccs1)c1cc(S(=O)(=O)N2CCOCC2)c(Cl)cc1Cl 0.9, CC(C)CCOc1ccc(C(=O)C[N+]2(C)CCOCC2)cc1 0.9, O=C(N/N=C/C=C/c1ccccc1)C1CC1(c1ccccc1)c1ccccc1 (stereo not drawn) 1.2, COCCNC(=O)COc1ccccc1C 1, COc1ccccc1NC(=O)COc1ccc(C(=O)OCC(=O)N(C(C)C)C(C)C)cc1OC 0.4, CCCN1Cc2cccc(C(=O)Nc3ccc(S(=O)(=O)N4CCCCCC4)cc3)c2C1=O 0.8, Cc1cccc(C)c1-n1c(C)cc(/C=C2\C(=O)NN(c3ccccc3)C2=O)c1C 0.6, Cc1ccc(SCCC(=O)OCC(=O)Nc2ncc(Cl)cc2Cl)cc1 0.8, COc1ccc(NCc2nnc(SCc3ccccc3)n2-c2ccc(OC)cc2)cc1 0.1, COc1ccc(-c2cc3nc(C)c(CCC(=O)NC(C)CCc4ccco4)c(C)n3n2)c(OC)c1 (stereo not drawn) 0.7, O=C(COc1cc(Cl)c(Cl)cc1Cl)NC(=O)NC1CCCC1 1.1, CCCCCN1CC(O)=C(c2nc(-c3ccc(Cl)cc3)cs2)C1=N 0.9, Cc1ccc(-n2c(SCC(=O)NCc3ccc4c(c3)OCO4)nnc2-c2cccnc2)c(C)c1 0.7, CCCCNC(=O)CSc1nc2ccc(NC(=O)CSc3nnc(COc4ccccc4C)n3C)cc2s1 0.8, CSc1nc2ccccc2cc1/C=C(\C#N)c1ccc(Cl)cc1Cl 0.9, Cc1nnc(SCC(=O)Nc2ncc3c(n2)CC(C)(C)CC3=O)s1 1, O=C(Nc1ccc2c(c1)OCCO2)C(c1ccc(F)cc1)N1CCCCC1 (stereo not drawn) 0.4, COc1cc(C2C(C(=O)OCCC#N)=C(C)NC3=C2S(=O)(=O)c2ccccc23)cc(OC)c1OC (stereo not drawn) 0.8, CCCCN1C(=O)CC(N2CCOCC2)C1=O (stereo not drawn) 1, O=c1c2ccccc2nc2n1C1(CCCCC1)Cc1ccccc1-2 0.3, Cc1ccc(OCc2nnc(NC(=O)OCC(C)C)s2)cc1 0.9, Cc1csc(=NC(=O)c2ccccc2)n1CCO 0.5, CSC1=N/C(=C\c2ccc3c(c2)OCO3)C(=O)S1 1, CC(C)(C)c1cc2cccnc2n1Cc1cccc(F)c1 0.9, CCNC(=S)Nc1cccc(Cl)c1C 0.5, CN1CCN(c2ccc([N+](=O)[O-])c(Sc3nc4ccccc4[nH]3)c2)CC1 0.7, CC/C(C)=N/Nc1nc2sc3c(c2c(=O)[nH]1)CC(C)(C)OC3 0.6, CCC(=O)Nc1ccc(C(=O)Nc2cccc(OC)c2)cc1 1, C=CCn1c(SCC(=O)c2c(N)n(C)c(=O)n(C)c2=O)nc2sc(CC)cc2c1=O 1, COc1ccc(-c2nc3ccccc3n2CCC(C)C)cc1OC 0.4, CC(C)Oc1ccc(C(=O)NC(C)(C)CO)cc1 1, COc1ccc(C(=O)Nc2ncc3c(n2)-c2ccccc2CC3)cc1 0.9, O=C(Nc1cccc2ccccc12)c1onc2c1CCCC2 0.9, FC(F)(F)c1ccc2nnc(-c3c(Cl)cccc3Cl)n2c1 0.7, Cc1cc(C(=O)OCC(=O)Nc2ccc(F)c(F)c2)c(C)o1 0.1, Cc1nnc(SCC(=O)NC(=O)NC2CCCC2)n1N 1, Cc1ccc(-c2csc(N(Cc3ccco3)C(=O)c3cccs3)n2)cc1 0.3, O=C(c1ccccc1Oc1ccccc1)N1CCN(c2ccc(F)cc2)CC1 0.1, O=C1N=C(N2CCCC2)S/C1=C\c1cccc(Br)c1 0.4, Cc1noc(C)c1COC(=O)c1cc2ccccc2cc1O 0.1, Cc1nnc(OCC(=O)NCCC2=CCCCC2)c2ccccc12 0.4, CCOCCCNC(=O)C(NC(=O)CNC(=O)c1ccccc1)c1ccc(C)cc1 (stereo not drawn) 1.1, Nn1c(SCC(=O)NC2CCCC2)nnc1-c1ccccc1F 0.8, CCN(CC)Cc1csc2ccc(Br)cc12 0.9, CN(C)c1ccc(CNC2C3CC4CC(C3)CC2C4)cc1 (stereo not drawn) 0.2, FC(F)(F)c1cccc(-c2cc3ccccc3nc2N2CCCC2)c1 0.8, COc1ccc2[nH]c(=O)c(CNc3ccc(C)c(C)c3)cc2c1 0.8, Cn1nc(C(F)(F)F)c(C(=O)Nc2cccc(C(F)(F)F)c2)c1SCc1ccc(Cl)cc1 0.1, Cc1ccc(/C=N\n2c(-c3ccccc3)n[nH]c2=S)s1 1, CCCCCCOc1ccc(OC(=O)c2cccnc2)cc1 0.8, O=S(=O)(c1cnccc1N1CCN(/N=C/c2ccc(Br)cc2)CC1)N1CCCCC1 1.1
